9 compounds from PubChem BioAssay AID602290 (National Center for Advancing Translational Sciences (NCATS), 2012) can be followed below.

Calls of active or inactive are those of the source.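 Rule for the calls: active = fold change shows a rise in VEGF expression relative to GAPDH, above the control level; inconclusive = expression about equal to the control; inactive = no rise in relative expression.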

The nature of this assay: qHTS Assay for Agonists of the Relaxin Receptor RXFP1: VEGF expression. Particulars: THP1 cells, VEGF mRNA qRT-PCR, 2 h; active compounds read high. The source says:
The relaxin hormone is involved in the variety of biological functions in normal tissues and diseases. The role of relaxin is well-established in female reproduction and parturition, mammary gland and endometrial development, maintenance of myometrial quiescence during pregnancy. Relaxin signaling through its G protein-coupled receptor (GPCR) RXFP1 results in ECM remodeling through regulation of collagen deposition, cell invasiveness, proliferation and overall tissue homeostasis. […] Recombinant human relaxin (rhRlx) is currently being tested in clinical trials as a protective agent in congestive heart failure, in treating severe preeclampsia, and as an anti-fibrotic agent in systemic sclerosis.
Upon relaxin binding RXFP1 activation leads to the activation of adenylate cyclase (AC) via Gs. cAMP will activate PKA, which phosphorylates many signaling proteins. Thus, detection of cAMP increase is an easy and reliable indication of relaxin receptor activation. To screen for agonists of the relaxin receptor, a HEK293T cell line stably transfected with RXFP1 was used. RXFP1 activation was assayed by changes in cAMP levels as detected with a time-resolved fluorescence energy transfer (TR-FRET) cAMP detection kit.
After the primary screen and SAR work, a probe and its analogs were tested in this selectivity assay. THP1 cells (human acute monocytic leukemia cell line) were used to analyze the stimulation of VEGF gene expression after treatment with relaxin or compounds. The VEGF stimulation in these cultured […] cells is a well-established property of relaxin.
NIH Chemical Genomics Center [NCGC]
NIH Molecular Libraries Probe Production Centers Network [MLPCN]
Assay Submitter (PI): Alexander Agoulnik
400,000 THP1 cells (0.4 mL at 1x10^6 cells/mL) in test media (RPMI-1640 without phenol red, 0.5% FBS, 1x Pen/Strep, 0.05 mM of 2-mercaptoethanol) were seeded in each well on a 24-well plate. After 24 hours incubation at 37 degrees C, 5% CO2, relaxin or compounds were added for 2 hours. The cells were harvested and RNA was extracted by the Trizol (Invitrogen, Carlsbad, CA) method according to manufacturers' instructions. cDNA was synthesized by using Verso cDNA kit (Thermo Scientific, Waltham, MA) according to manufacturer's protocol. Quantitative real time RT-PCR for VEGF and GAPDH gene expression was done using a Roche LightCycler 480 (Roche Diagnostics, Indianapolis, IN) with the appropriate set of primers and probes spanning different exons. The relative fold change in VEGF mRNA level was calculated by the comparative Ct (2- Ct) method using GAPDH expression for normalization of RNA.
For orientation: In qHTS, concentration-response curves come from the screen itself.
Regarding `CCCOc1ccccc1C(=O)Nc1ccccc1C(=O)Nc1cccc(S(=O)(=O)C(F)(F)F)c1`, the fold change is 1.53 (active).

In the case of `COc1ccccc1C(=O)Nc1ccccc1C(=O)Nc1cccc(S(=O)(=O)C(F)(F)F)c1`, the fold change was 1.41 (active). Regarding `CCCCOc1ccccc1C(=O)Nc1ccccc1C(=O)Nc1cccc(S(=O)(=O)C(F)(F)F)c1`, the fold change was 1.57 (active). In the case of `COc1ccccc1C(=O)Nc1ccccc1C(=O)Nc1cccc(SC(F)(F)F)c1`, the fold change is 1.15 (active). Take `CCOc1ccccc1C(=O)Nc1ccccc1C(=O)Nc1cccc(C(F)(F)F)c1`: the fold change was 1.93 (active). Take `CC(C)Oc1ccccc1C(=O)Nc1ccccc1C(=O)Nc1cccc(S(=O)(=O)C(F)(F)F)c1`: the fold change is 2.79 (active). Under `O=C(O)c1cc(-c2ccccc2)nn1CC1CC(c2cccnc2)=NO1` (centres undefined) stands 1.01 (inactive). For `CCOc1ccccc1C(=O)Nc1ccccc1C(=O)Nc1cccc(S(=O)(=O)C(F)(F)F)c1`, the fold change was 2.33 (active).

As to `O=C(Nc1cccc(S(=O)(=O)C(F)(F)F)c1)c1ccccc1NC(=O)c1ccccc1OCC(F)(F)F`, the fold change is 1.24 (active).
